Shiga toxin inh: inhibitors of Shiga toxin in Vero cells. inhibition, % at 38.7 µM. Vero cells, Shiga toxin protein synthesis inhibition reporter. hit rate 9.2% among 290,000; in the data active = inhibition mostly above about 28%, no sharp cut-off; inactive = mostly below about 43%
Pf growth 96h: P. falciparum growth inhibition at 96 hours; P. falciparum luciferase reporter growth, 96 h; Potency, µM (titrated, usually from 28.7 µM), actives largely listed as inhibitors; hit rate 6.9% among 320,000; AID 504834
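Luminescence readout: decreased luciferase signal marks inhibited growth of reporter-expressing P. falciparum in infected red cells (2% hematocrit, 0.05% parasitemia final), exposed to compound two generations (96 h, 37 C, 5% CO2).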
LmPK inh: blocks Leishmania mexicana pyruvate kinase activity | hit rate 0.37% among 290,000 | Q27686 | purified LmPK, Kinase-Glo ATP luminescence, 1 h | Potency, µM (titrated, usually from 57.5 µM), actives largely listed as inhibitors
Target sequence (Q27686 whole entry, looked up): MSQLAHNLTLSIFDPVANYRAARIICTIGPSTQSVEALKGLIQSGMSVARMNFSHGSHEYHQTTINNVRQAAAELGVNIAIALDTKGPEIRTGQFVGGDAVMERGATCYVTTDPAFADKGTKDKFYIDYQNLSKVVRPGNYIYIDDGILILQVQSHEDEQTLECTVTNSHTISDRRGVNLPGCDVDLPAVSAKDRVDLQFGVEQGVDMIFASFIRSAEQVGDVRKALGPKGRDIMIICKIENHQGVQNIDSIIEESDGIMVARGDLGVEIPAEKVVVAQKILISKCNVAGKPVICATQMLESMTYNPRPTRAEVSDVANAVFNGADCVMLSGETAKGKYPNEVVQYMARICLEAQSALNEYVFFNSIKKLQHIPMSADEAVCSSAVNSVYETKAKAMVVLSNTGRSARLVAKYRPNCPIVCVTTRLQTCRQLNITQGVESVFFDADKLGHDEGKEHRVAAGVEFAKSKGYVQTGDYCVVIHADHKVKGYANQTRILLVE
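qHTS format; LmPK 0.1 nM; substrates PEP 0.5 mM and ADP 0.1 mM. One-hour room-temperature incubation, then coupled luciferase luminescence; 0.5 nM enzyme wells mark activation.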
Pf growth 48h: inhibits P. falciparum growth in the first generation, 48 h. P. falciparum luciferase growth in erythrocytes, 48 h. Potency, µM (series often up to 28.7 µM), most hits filed as inhibitors. hit rate 5.9% among 310,000
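Here the parasites carry a stable luciferase gene and grow inside erythrocytes in Albumax-based RPMI medium with compound for one erythrocytic cycle. Activity is scored as loss of luminescent signal.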
CHX counter: affects cycloheximide protein synthesis inhibition readout, counter-screen; cell reporter, cycloheximide protein synthesis inhibition counterscreen; max response, %; hit rate 12% among 300,000; in the data active = max response mostly above about 13%, no sharp cut-off; inactive = mostly below about 14%; note: read at 38.3 µM for the half of the compounds with a filed dose
Each line names hits and unclear results; the compound was inactive in the other large screens. A selection: hits, their analogues and other compounds. The true share with any hit is near 22%. Unless noted, calls come from the whole dose curve; as a rule, active = well fitted inhibition curve with a large enough effect; inconclusive = small, poorly fitted or top-dose-only effect, or another doubt; inactive = no such curve, though single readings can be large or run the other way.

O=C(NC(=S)Nc1nc2ccccc2s1)c1cccs1	Shiga toxin inh 74.5, CHX counter 82.2
Cc1cccc(-c2cc(C(=O)Nc3sc(C)c(C)c3C(N)=O)c3ccccc3n2)c1	Pf growth 96h inconclusive
CCOC(=O)c1c(C)[nH]c(C)c1S(=O)(=O)N1CCOCC1	Pf growth 96h 6.57µM
CC(=O)Nc1nnc(/C=C/c2cccc([N+](=O)[O-])c2)s1	Pf growth 96h inconclusive
COc1ccccc1CNC(=O)/C=C/c1cc2c(cc1Br)OCO2	none
Cc1nc(C)c(-c2csc(Nc3cccnc3)n2)s1	Shiga toxin inh 37.7, CHX counter 34.2 (no result: Pf growth 96h)
O=C(O)CO	none (no result: Pf growth 96h, LmPK inh, Pf growth 48h)
N#Cc1ccc(-c2cccnc2)nc1SCC(=O)c1ccccc1	Shiga toxin inh 82.2, CHX counter 36.7
CN(CC(=O)NCC(=O)Nc1ccc(F)c(F)c1F)C1CCS(=O)(=O)C1 (centres undefined)	none (no result: Shiga toxin inh, LmPK inh, CHX counter)
CCOC(=O)c1cnc2c(ccc3ccccc32)c1NCCCN(C)C	Shiga toxin inh 131, Pf growth 96h inconclusive, Pf growth 48h 4.1µM, CHX counter 33
O=C(NCCc1ccccc1)C1CCC(=O)N1CCc1ccccc1 (centres undefined)	none
CCOC(=O)c1c(NC(=O)c2cccs2)sc(CC)c1-c1cccs1	Pf growth 96h 10.4µM (no result: Pf growth 48h)
CCOC(=O)C1=C(C(F)(F)F)Nc2ncnn2C1c1ccc(OC)cc1OC (centres undefined)	none
CCC(C)c1ccc(NC(=O)NCc2cccnc2)cc1 (centres undefined)	CHX counter 26.2
Cc1noc(C)c1COc1ccc(C(=O)OCC(=O)Nc2c(C)n(C)n(-c3ccccc3)c2=O)cc1	Pf growth 96h inconclusive
COC(=O)[C@@H]1CC2=CC(=O)CC[C@]2(C)[C@@]23O[C@@H]2C[C@@]2(C)[C@H](CC[C@@]24CCC(=O)O4)[C@@H]13	none (no result: Pf growth 96h, LmPK inh, Pf growth 48h)
Cc1ccccc1CNS(=O)(=O)c1ccccc1[N+](=O)[O-]	Pf growth 96h 0.657µM
NS(=O)(=O)c1ccc(CCNC(=O)C2CC(=O)N(Cc3ccccc3Cl)C2)cc1 (centres undefined)	none (no result: Shiga toxin inh, LmPK inh, CHX counter)
CCCOc1ccc(-c2nc(C#N)c(NCCCn3ccnc3)o2)cc1	Pf growth 96h 7.38µM, Pf growth 48h 10.4µM
COCCN(C(=O)CSc1nnc(-c2cccc(OC)c2)n1C)c1c(N)n(Cc2ccccc2)c(=O)[nH]c1=O	none
COc1cccc(C(=O)O/N=C(\N)c2ccc([N+](=O)[O-])cc2)c1OC	Shiga toxin inh 76, Pf growth 96h inconclusive, CHX counter 75
Cn1cccc1Cc1nnc(SCC(=O)Nc2ccc(F)cc2F)n1-c1ccc(F)cc1	Pf growth 48h inconclusive
CN1C(=O)/C(=C\c2ccc(OC(=O)c3ccco3)cc2)SC1=S	none
CCOc1cc2c(cc1OCC)-n1cccc1C(c1ccc(C(C)C)cc1)NC2 (centres undefined)	Pf growth 96h inconclusive, Pf growth 48h 8.3µM
CN(CC(=O)Nc1ccc(Cl)c(C(F)(F)F)c1)C(=O)c1ccc(N2CCOCC2)c([N+](=O)[O-])c1	none (no result: Shiga toxin inh, LmPK inh, CHX counter)
Cc1occc1C(=O)Nc1cccc([N+](=O)[O-])c1	none
O=C(N1CCN=C1SCc1cccnc1)C12CC3CC(CC(C3)C1)C2	Pf growth 48h 14.7µM
COc1ccc(/C=C/C(=O)c2ccccc2)cc1COc1ccccc1F	Pf growth 96h inconclusive, Pf growth 48h inconclusive
COc1ccccc1NC(=O)CSC(N)=O	none (no result: Pf growth 48h)
COc1c(C)cc(C(=O)C2CCCN(C(=O)c3cccc(-n4cccn4)c3)C2)cc1C (centres undefined)	CHX counter 13
O=C(NCCCNC(=O)c1ccc(Cl)cc1Cl)c1ccccn1	none
CCCCN(CC)C(=O)c1cc2cc3ccc(Cl)cc3nc2o1	Shiga toxin inh 64, Pf growth 48h inconclusive, CHX counter 33
Cc1ccc(-c2csc(NC(=O)CSC3=NCCS3)n2)cc1	Shiga toxin inh 69, CHX counter 50
OCC1(CC2CCCCO2)CCN(Cc2cccc(O)c2)CC1 (centres undefined)	none
COCCn1c(SC(C)C(=O)Nc2ccc3c(c2)OCCO3)nc2ccccc2c1=O (centres undefined)	Pf growth 96h 13.1µM, Pf growth 48h inconclusive
CCCCOc1ccc(NC(=O)c2cnc(C)cn2)cc1	Pf growth 96h inconclusive, CHX counter 13 (no result: Pf growth 48h)
CCN1CCN(C(C(=O)NC2CCCCC2)c2ccc(Cl)cc2)CC1 (centres undefined)	none (no result: Pf growth 96h)
CCOC(=O)N1CCc2c(sc3c2c(=O)n(Cc2ccccc2)c(=O)n3Cc2ccccc2F)C1	Pf growth 96h inconclusive, Pf growth 48h 2.62µM
COc1ccc(-c2csc(N(Cc3ccco3)C(=O)c3cccs3)n2)cc1	Shiga toxin inh 57, Pf growth 96h 6.6µM, Pf growth 48h inconclusive, CHX counter 22
C[C@]12CC[C@@H]3c4ccc(O)c(O)c4CC[C@H]3[C@@H]1CC[C@@H]2O	LmPK inh 1µM (no result: Pf growth 96h, Pf growth 48h)
CC1(NC(=O)Nc2cccc3ccccc23)CCS(=O)(=O)C1 (centres undefined)	none
COc1cccc(C(=O)NCCS(=O)(=O)NCCCc2ccccc2)c1	none (no result: Shiga toxin inh, LmPK inh, CHX counter)
CCOC(=O)c1[nH]c(C)c(C(=O)OCc2ccc(C)cc2)c1C	none
COC(=O)C1=CN(c2ccc(F)cc2)C=C(C(=O)OC)C1c1ccc(O)cc1	none
O=C(NCc1cccc(Cl)c1)NC(=O)c1csc([N+](=O)[O-])c1	none
O=C(Nc1cnc2sccn2c1=O)c1ccc(Cl)cc1Cl	Shiga toxin inh 120, CHX counter 38 (no result: Pf growth 96h)
CCCCn1c(=O)[nH]c(=O)c2c(C(=O)OCC)cc(-c3ccc(OC(F)F)cc3)nc21	none
COc1ccc(NC(=O)C2(N(C(=O)Cn3nnnc3N)c3ccc(OC)cc3)CCCCC2)cc1	none
O=C(O)Cc1sc(Nc2ccc(Cl)cc2)nc1-c1cccs1	Shiga toxin inh 75, CHX counter 47
COc1ccc(NC(=O)c2cc3ccccn3n2)cc1	CHX counter 40 (no result: Pf growth 48h)
CCN1CCc2c(sc(NC(=O)c3ccc(S(=O)(=O)N(C)CC4CCCO4)cc3)c2C(N)=O)C1 (centres undefined)	Pf growth 96h 10.4µM, Pf growth 48h inconclusive
CC1(C)N([O-])C(c2cccs2)=C[N+]1=O	Pf growth 96h 10µM
CCN(CC)c1ccc(NC(=S)NC(=O)C2CCC2)cc1	Pf growth 96h 12µM
O=C(N/N=C/c1cccnc1)c1ccccc1Br	none
CCOC(=O)c1c(C)[nH]c(C(=O)N/N=C/c2cc([N+](=O)[O-])ccc2O)c1C	Pf growth 96h inconclusive, Pf growth 48h inconclusive
COc1ccc(-c2c(C(F)(F)F)oc3c(CN4CCN(C)CC4)c(O)ccc3c2=O)cc1	Pf growth 96h inconclusive, Pf growth 48h 3.3µM
O=C(Nc1ccc2ccccc2n1)c1ccccc1Br	Shiga toxin inh 131.2, CHX counter 41.1
COc1ccc2nc(NC(=O)c3cnccn3)sc2c1	Shiga toxin inh 119.0, LmPK inh inconclusive, CHX counter 31.4 (no result: Pf growth 96h)
CCC1CCCCN1C(=O)CSc1nnc(-c2ccc(Cl)s2)o1 (centres undefined)	Shiga toxin inh 82.4, CHX counter 37.7
C=CCn1c(-c2cccc(OCC)c2)n[nH]c1=S	none

Bioassay records: PubChem BioAssay, National Center for Advancing Translational Sciences (NCATS)
